We go through twelve molecules from PubChem BioAssay.

The test in a line: small-molecule microarray binders of probe aEGFR, primary screen, biochemical, biotinylated probe, 635/667 nm fluorescence (AID 1097).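 Also: probe is a biotinylated anti-EGFR antibody binding compounds printed on slides; score combines fluorescence near 667 nm and signal to noise of each spot.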 To be noted: higher = more signal.
As to `COC(=O)C(CC#Cc1ccc2c(c1)[C@]1(C(=O)N2)[C@H](c2ccccc2OCCO)N2[C@H](c3ccccc3)[C@H](c3ccccc3)OC(=O)[C@H]2[C@@H]1C(=O)N1CCN(c2ncccn2)CC1)C(=O)OC`, the composite z-score is -0.0982.
For `COC(=O)[C@@]1(Cc2ccc(F)cc2)[C@H]2c3cc(C(=O)N(C)C)n(Cc4ccc(C(F)(F)F)nc4)c3C[C@H]2CN1C(=O)c1ccccc1`, the composite z-score came out at 0.379.
Consider `COCCCNC(=O)[C@]1(Cc2ccccc2CN=[N+]=[N-])N=C(c2ccc(OCCCO)cc2)O[C@@H]1c1ccccc1N=[N+]=[N-]`, for which the composite z-score worked out at 0.371.
To `[N-]=[N+]=Nc1ccccc1C[C@]1(C(N)=O)COC(c2ccc(OCCCO)cc2)=N1` belongs 0.516; to `COc1cc(Cc2cc3c(c(-c4ccccc4)n2)[Si](C(C)C)(C(C)C)OC3)cc(OC)c1OC`, -0.0864.
As to `COC(=O)C[C@H]1O[C@]2(C(=O)N(C)c3ccccc32)[C@@H](C)[C@@H]1[Si](C)(C)c1ccccc1`, the composite z-score is -0.0675.
For `C=CC[C@H](O)c1ccc(O)c(F)c1` the value was -0.115.
In turn, `COc1ccc(CCNC(=O)[C@@H]2c3ccccc3C(=O)N(C(C)C)[C@H]2c2ccc(CO)cc2)cc1` came in with a composite z-score of -0.238.
For `COC(=O)[C@@]1(Cc2ccc(F)cc2)[C@H]2c3cc(C(=O)N(C)C)n(CCF)c3C[C@H]2CN1C(=O)c1ccccc1` the value was -0.0896; for `Cc1ccc(N2C(=O)c3ccccc3[C@@H](C(=O)NCCN3CCOCC3)[C@@H]2c2ccc(CO)cc2)nc1`, -0.197.
To `O=C/C=C/c1ccc(-c2ccccc2)cc1` belongs -0.15; to `CC[C@@H](O[Si](C#C[Si](C(C)C)(C(C)C)C(C)C)(C(C)C)C(C)C)c1cn([C@H](C)c2ccccc2)nn1`, -0.0332.
